Experiment [1] is described as follows: qHTS assay to identify small molecule antagonists of the estrogen related receptor (ERR) signaling pathway from Tox21 library - cell viability counter screen (AID 1224834). Also: nearly all actives have a fitted effect of over 30% in size. Also: potency is read from the fitted curve at half-maximal effect. An outline of the steps: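 Fluorescence from CellTiter-Fluor gives the viability read-out, taken 30 min after reagent addition. Before that, ERR cells seeded 6 h earlier were incubated with compounds for 17.5 h at 37 C.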
In general terms: In qHTS, concentration-response curves come from the screen itself.

The nature of experiment [2]: qHTS assay to identify small molecule agonists of the constitutive androstane receptor (CAR) signaling pathway - cell viability counter screen (AID 1224836). Also: % is scaled to controls: 0 for no effect and ±100 for the full control effect; nearly all actives have a fitted effect of over 45% in size. An outline of the steps: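 HepG2 cells stably carrying hCAR and a CYP2B6-2.2kb reporter; 15-concentration compounds plus PK11195 (final 0.75 uM), 23 hr at 37 C/5% CO2. Viability read by CellTiter-Fluor fluorescence.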

A short description of experiment [3]: qHTS assay to identify small molecule antagonists of the constitutive androstane receptor (CAR) signaling pathway - cell viability counter screen (AID 1224837). Also: % is scaled to controls: 0 for no effect and ±100 for the full control effect; nearly all actives have a fitted effect of over 45% in size. An outline of the steps:
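HepG2-CYP2B6-hCAR cells, 2500/well, 4 hr pre-incubation; compound titration, 15 conc.; CITCO 50 nM final; 23 hr, 37 C/5% CO2; CellTiter-Fluor, fluorescence intensity.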

Experiment [4] has as its target Nuclear receptor subfamily 1 group I member 3 (Homo sapiens) (UniProt Q14994). The experiment is described as follows: qHTS assay to identify small molecule agonists of the constitutive androstane receptor (CAR) signaling pathway (AID 1224839). Also: % is scaled to controls: 0 for no effect and ±100 for the full control effect; nearly all actives have a fitted effect of over 15% in size. The essentials: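 HepG2 cells stably co-transfected with hCAR and a CYP2B6-2.2kb luciferase reporter; compounds at 15 concentrations with 0.75 uM PK11195 present. After 24 hr at 37 C, luciferase read by ONE-Glo luminescence.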

A short description of experiment [5]: qHTS assay to identify small molecule antagonists of the estrogen related receptor signaling pathway with the pleiotropic PPARgamma coactivator (PGC) from Tox21 10K library - cell viability counter screen (AID 1224840; active = well fitted cell-killing curve with a large enough effect in the repeat runs, not every such curve was filed as active; also: % is scaled to controls: 0 for no effect and ±100 for the full control effect; nearly all actives have a fitted effect of over 40% in size). An outline of the steps:
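PGC/ERR cells, 2,000/well; 6 h pre-incubation 37 C/5% CO2; cpd in DMSO via pin tool; 17.5 h 37 C; CellTiter-Fluor, 30 min; fluorescence.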

Experiment [6] can be described thus: qHTS assay to identify small molecule agonists of the hypoxia (HIF-1) signaling pathway - cell viability counter screen (AID 1224844; calls by dose curve; also: % is scaled to controls: 0 for no effect and ±100 for the full control effect; nearly all actives have a fitted effect of over 50% in size). The essentials: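 ME-180 HRE-bla cells, 2,000/well, 0.5% dialyzed FBS; 5 hr settle, 17 hr compound at 37C/5% CO2; CCF4-AM reporter read first, then CellTiter-Glo luminescence after 30 min RT.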
A short description of experiment [7]: qHTS assay to identify small molecule agonists of H2AX (AID 1224845; active = well fitted activation curve with a large enough effect in the signal ratio in the repeat runs, not every such curve was filed as active; the % refers to the signal ratio; also: % is scaled to controls: 0 for no effect and ±100 for the full control effect). An outline of the steps:
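Wild-type CHO-K1 cells plated overnight, then exposed 3 hr at 37C to compounds at 15 concentrations (0.76% DMSO). Lysed, then HTRF anti-pH2AX(S139)-cryptate/anti-H2AX-d2 detection after 24 hr at room temperature; emissions 665 and 620 nm.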

The nature of experiment [8]: qHTS assay to identify small molecule agonists of H2AX - cell viability counter screen (AID 1224847; calls by dose curve; also: nearly all actives have a fitted effect of over 30% in size; also: potency is read from the fitted curve at half-maximal effect). An outline of the steps: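 CHO-K1 cells plated overnight at 37C, then exposed 3 h at 37C to compounds at 15 concentrations (0.76% DMSO final). Viability by CellTiter-Glo luminescence after 30 min at room temperature.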
Experiment [9] is described as follows: qHTS RealTime-Glo MT Cell Viability Assay in HepG2 cells - 24 hour (AID 1224867). Also: % is scaled to controls: 0 for no effect and ±100 for the full control effect; nearly all actives have a fitted effect of over 50% in size. The essentials:
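Viability was tracked continuously by NanoLuc luminescence from prosubstrate reduced by living HepG2 cells, at successive time points over 40 h of compound exposure. Cells with reagent were preincubated 5 h at 37 °C before compound addition.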

Experiment [10] can be described thus: qHTS RealTime-Glo MT Cell Viability Assay in HEK293 cells - 32 hour (AID 1224868). Also: nearly all actives have a fitted effect of over 50% in size. Also: potency is read from the fitted curve at half-maximal effect. The essentials:
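Viability tracked continuously by luminescence as live cells reduce a prosubstrate for NanoLuc; HEK293 cells preincubated 5 h, compound-treated at 37 C, and read at 0, 8, 16, 24, 32 and 40 h.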

Experiment [11] can be described thus: A CellTox Green Cytotoxicity Assay to monitor cytotoxicity in HEK293 cells - 0 hour (AID 1224869). Also: % is scaled to controls: 0 for no effect and ±100 for the full control effect; nearly all actives have a fitted effect of over 50% in size. The essentials:
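Nonlytic real-time cytotoxicity: HEK293 + CellTox Green reagent plated, 5 h preincubation, pintool compound addition (23 nL in DMSO), 37 C for 40 h, fluorescence measured at successive time points.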

A short description of experiment [12]: qHTS RealTime-Glo MT Cell Viability Assay in HepG2 cells - 40 hour (AID 1224870). The essentials: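 HepG2 cells mixed with RealTime-Glo MT reagents (NanoLuc plus cell-permeant prosubstrate) were seeded at 600 cells/well, incubated 5 h at 37 C/5% CO2, then pinned with compounds in DMSO; nonlytic luminescence tracked viability during 40 h treatment.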
Experiment [13] addresses Nuclear receptor subfamily 1 group I member 3 (Homo sapiens) (UniProt Q14994). Kind of experiment: qHTS assay to identify small molecule antagonists of the constitutive androstane receptor (CAR) signaling pathway (AID 1224838).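 Also: HepG2 cells stably expressing hCAR with CYP2B6 luciferase reporter stimulated by CITCO; % is scaled to controls: 0 for no effect and ±100 for the full control effect; nearly all actives have a fitted effect of over 40% in size.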 An outline of the steps:
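HepG2-CYP2B6-hCAR cells; 4 h pre-incubation; cpd (15 conc) + CITCO 50 nM final; 24 h, 37 C/5% CO2; ONE-Glo, luminescence.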

Experiment [14] concerns the target Thyrotropin receptor (Homo sapiens) (UniProt P16473). Kind of experiment: qHTS assay to identify small molecule agonists of the thyroid stimulating hormone receptor (TSHR) signaling pathway (AID 1224843; calls by dose curve; also: % is scaled to controls: 0 for no effect and ±100 for the full control effect; nearly all actives have a fitted effect of over 45% in size). The essentials: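 Cell line HEK293 with TSHR; density 800/well. Exposure 30 min RT. Readout HTRF cAMP (cAMP-d2/anti-cAMP-cryptate), 1 h RT before reading.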

A short description of experiment [15]: qHTS assay to identify small molecule agonists of the hypoxia (HIF-1) signaling pathway (AID 1224846; active = well fitted activation curve with a large enough effect in the signal ratio in the repeat runs, not every such curve was filed as active; the % refers to the signal ratio; also: % is scaled to controls: 0 for no effect and ±100 for the full control effect). The essentials: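 Cell line: CellSensor HRE-bla ME-180; 2,000 cells/well; 0.5% dialyzed FBS; 5 h preincubation; DMSO compound pin transfer; 17 h, 37C, 5% CO2; CCF4-AM added; bla FRET signal scored for activation.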
Experiment [16] addresses Luciferin 4-monooxygenase (Photinus pyralis) (UniProt P08659). Kind of experiment: qHTS assay to identify small molecule inhibitors of firefly luciferase (AID 1224835). Also: % is scaled to controls: 0 for no effect and ±100 for the full control effect; nearly all actives have a fitted effect of over 25% in size. The essentials:
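Quantitative HTS format; KM concentrations of both substrates. Purified P. pyralis FLuc activity quantified from luminescence images.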

Experiment [17] in a line: qHTS assay to identify small molecule agonists of the estrogen related receptor signaling pathway with the pleiotropic PPARgamma coactivator (PGC) from Tox21 10K library (AID 1224842). Also: % is scaled to controls: 0 for no effect and ±100 for the full control effect; nearly all actives have a fitted effect of over 15% in size. An outline of the steps: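 PGC/ERR reporter cells (NTP line) were seeded 2,000 per well, rested 6 h at 37 C/5% CO2, then pin-dosed with compounds in DMSO for 18 h at 37 C; luciferase read by One-Glo luminescence after 30 min at room temperature.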

Experiment [18] is described as follows: qHTS assay to identify small molecule antagonists of the estrogen related receptor (ERR) signaling pathway from Tox21 library (AID 1224848). The essentials:
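Screening used an ERR reporter line supplied by NTP, exposed for 18 h at 37 C to library compounds delivered in DMSO. Signal was luciferase luminescence developed with ONE-Glo at room temperature for 30 min.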

Experiment [19] in a line: qHTS assay to identify small molecule agonists of the estrogen related receptor (ERR) signaling pathway from Tox21 library (AID 1224849; calls by dose curve; also: % is scaled to controls: 0 for no effect and ±100 for the full control effect; nearly all actives have a fitted effect of over 15% in size). The note with it: ERR reporter cell line, ONE-Glo luciferase, 18 h; at 92.4 µM (top of the series) unless noted. The essentials: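 ERR cells, 6 h pre-incubation 37 C/5% CO2; cpd in DMSO pinned; 18 h 37 C; ONE-Glo added, 30 min RT; luminescence read. Agonist mode, qHTS.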

Molecules are shown by their SMILES. A number with no mark means an inactive call. Records with an inconclusive call do not appear. Calls of active or inactive are those of the source. Unless noted, calls follow the shape of the dose curve; as a rule, active = well fitted curve in the direction sought with a large enough effect in the repeat runs; inconclusive = weak or mixed curves; inactive = no such curve, though single readings can be large; an effect the other way counts as inactive or inconclusive.

Nuclear receptor subfamily 1 group I member 3 (Homo sapiens), sequence (Q14994 whole entry, looked up): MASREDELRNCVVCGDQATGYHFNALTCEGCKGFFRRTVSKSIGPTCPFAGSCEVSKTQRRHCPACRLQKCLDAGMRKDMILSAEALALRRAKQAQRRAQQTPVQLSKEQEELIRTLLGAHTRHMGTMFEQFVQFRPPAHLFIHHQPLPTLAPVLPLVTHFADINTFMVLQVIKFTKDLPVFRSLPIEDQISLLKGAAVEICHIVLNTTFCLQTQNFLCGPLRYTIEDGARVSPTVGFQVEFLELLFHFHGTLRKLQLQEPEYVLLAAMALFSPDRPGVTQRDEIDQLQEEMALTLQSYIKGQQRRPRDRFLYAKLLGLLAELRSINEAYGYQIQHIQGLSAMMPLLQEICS
Thyrotropin receptor (Homo sapiens), sequence (P16473 whole entry, looked up): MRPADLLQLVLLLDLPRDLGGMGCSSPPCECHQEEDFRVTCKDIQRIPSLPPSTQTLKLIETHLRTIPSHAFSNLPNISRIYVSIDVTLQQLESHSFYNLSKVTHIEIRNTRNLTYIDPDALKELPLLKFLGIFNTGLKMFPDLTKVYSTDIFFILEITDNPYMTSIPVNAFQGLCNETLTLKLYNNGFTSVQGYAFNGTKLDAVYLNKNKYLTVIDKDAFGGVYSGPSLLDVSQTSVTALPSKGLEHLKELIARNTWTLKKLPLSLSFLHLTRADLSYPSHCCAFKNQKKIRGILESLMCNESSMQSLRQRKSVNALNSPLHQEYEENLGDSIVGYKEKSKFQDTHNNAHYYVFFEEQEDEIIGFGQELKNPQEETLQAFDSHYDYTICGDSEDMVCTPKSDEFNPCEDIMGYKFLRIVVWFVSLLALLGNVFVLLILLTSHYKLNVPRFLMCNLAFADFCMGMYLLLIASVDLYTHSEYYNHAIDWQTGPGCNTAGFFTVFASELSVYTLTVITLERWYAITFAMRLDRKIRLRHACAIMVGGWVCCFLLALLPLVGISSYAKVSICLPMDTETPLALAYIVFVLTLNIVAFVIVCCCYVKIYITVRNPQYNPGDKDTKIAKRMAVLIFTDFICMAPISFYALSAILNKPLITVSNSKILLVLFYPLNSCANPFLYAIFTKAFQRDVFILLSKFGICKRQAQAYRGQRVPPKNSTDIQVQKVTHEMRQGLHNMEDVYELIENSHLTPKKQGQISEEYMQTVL
Luciferin 4-monooxygenase (Photinus pyralis), sequence (P08659 whole entry, looked up): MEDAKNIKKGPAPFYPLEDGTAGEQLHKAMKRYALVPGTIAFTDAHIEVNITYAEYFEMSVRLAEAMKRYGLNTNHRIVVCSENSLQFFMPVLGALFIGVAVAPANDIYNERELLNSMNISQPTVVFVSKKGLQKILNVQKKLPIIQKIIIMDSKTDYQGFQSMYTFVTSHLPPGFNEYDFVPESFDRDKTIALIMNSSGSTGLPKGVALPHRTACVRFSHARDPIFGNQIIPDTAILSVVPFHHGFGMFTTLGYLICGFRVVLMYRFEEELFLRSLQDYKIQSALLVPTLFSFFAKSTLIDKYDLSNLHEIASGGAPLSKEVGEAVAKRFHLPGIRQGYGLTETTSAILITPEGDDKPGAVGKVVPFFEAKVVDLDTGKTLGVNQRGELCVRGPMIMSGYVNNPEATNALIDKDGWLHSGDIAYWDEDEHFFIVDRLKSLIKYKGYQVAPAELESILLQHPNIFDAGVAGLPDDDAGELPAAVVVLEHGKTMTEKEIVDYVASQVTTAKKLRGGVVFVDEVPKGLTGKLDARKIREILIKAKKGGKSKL

As to `O=C(O)c1ccc2cc(O)ccc2c1`, the Potency entry in experiment [1], in [2], in experiment [3], in experiment [4], in experiment [5] and in experiment [6] was “inactive” throughout. Further, the Potency entry in experiment [7], in [8], in [10], in experiment [11] and in experiment [12] was “inactive” each time. In addition, the call in experiment [9] was inactive.
On to `C=C[Si]1(C)O[Si](C)(C=C)O[Si](C)(C=C)O[Si](C)(C=C)O1` (centres undefined), for which the Potency entry in experiment [1], in [2], in experiment [3], in experiment [13], in [4] and in [5] was “inactive” throughout. Further, the Potency entry in experiment [14], in experiment [6], in experiment [7], in [10], in experiment [11] and in experiment [12] was “inactive” in each case. For the same compound, in experiment [15], the call was inactive.
As to `CC1(C)CC(=O)CC(C)(C)N1`, the Potency result in experiment [1], in experiment [16], in experiment [2], in [5], in experiment [14] and in experiment [6] was “inactive” in each case. Moreover, the Potency result in experiment [7], in experiment [8] and in experiment [10] was “inactive” in each case. Further, the compound was called inactive in experiment [9].
On to `CC1=C(C)C(=O)C(CCCCC#CCCCC#CCO)=C(C)C1=O`, for which the Potency is 23.7 µM (active) in experiment [1], 49.2 µM (active) in experiment [8], 13.3 µM (active) in experiment [18] and 0.674 µM (active) in experiment [10]. Also, the Potency entry in experiment [2], in experiment [3], in experiment [13], in experiment [5], in experiment [17] and in experiment [14] was “inactive” throughout. For the same compound, the Potency entry in experiment [6], in [11] and in experiment [12] was “inactive” each time. In addition, the compound was called inactive in experiment [15]. For the same compound, the activity change, positive = activation in experiment [19] is -50.9% [at 42.5 µM].
As to `O=C(O)c1ccc(O)c(O)c1`, the Potency entry in [1], in experiment [16], in experiment [2], in [13], in experiment [4] and in experiment [5] was “inactive” in each case. Also, the Potency result in experiment [14], in experiment [6], in experiment [10] and in experiment [12] was “inactive” in each case. For the same compound, the call in experiment [15] and in experiment [9] was inactive.
Turning to `CCc1c(C)[nH]c2c1C(=O)C(CN1CCOCC1)CC2` (centres undefined), the Potency result in experiment [1], in experiment [16], in [2], in experiment [5], in [14] and in experiment [6] was “inactive” in each case. For the same compound, the Potency result in experiment [7], in experiment [8], in experiment [10], in experiment [11] and in [12] was “inactive” throughout. In [9], the compound was called inactive.
For the compound `CCCCCCCCOCCCN`, the Potency result in [1], in experiment [16], in [2], in [4], in experiment [5] and in experiment [14] was “inactive” throughout. Also, the Potency entry in experiment [6], in experiment [7], in [8], in experiment [10], in experiment [11] and in [12] was “inactive” throughout. Besides, the compound was called inactive in experiment [15].
`CC(C(=O)O)c1ccc2c(c1)Cc1cccnc1O2` (centres undefined): the Potency result in [1], in experiment [16], in experiment [2], in experiment [5], in experiment [14] and in experiment [6] was “inactive” each time. The Potency result in [7], in experiment [8], in experiment [10], in experiment [11] and in experiment [12] was “inactive” throughout. Moreover, the result in experiment [15] and in [9] was inactive.
Regarding `CC(C)NC(=O)c1ccccc1N`, the Potency result in experiment [1], in experiment [16], in experiment [2], in [13], in [4] and in [5] was “inactive” throughout. For the same compound, the Potency entry in experiment [14], in [6], in [7], in experiment [8], in experiment [10] and in [11] was “inactive” in each case. Moreover, in [12], the Potency entry was “inactive”. Also, the compound was classed as inactive in [9].
`O=C(OCCOCCOCCOC(=O)c1ccccc1)c1ccccc1`: the Potency result in [1], in experiment [16], in experiment [2], in [4], in experiment [5] and in [6] was “inactive” in each case. For the same compound, the Potency result in experiment [7], in [10] and in experiment [11] was “inactive” throughout. In addition, the compound was classed as inactive in experiment [9].

The record behind these values is PubChem BioAssay (Tox21).
